uPA generation – cell surface uPA generation inhibition. cell surface uPA generation assay, qHTS. Potency, µM (top dose mostly 38.3 µM), usual class: inhibitors. 0.31% of 330,000 active; active means well fitted inhibition curve with a large enough effect; inconclusive means small, poorly fitted or top-dose-only effect; inactive means no such curve, though single readings can be large or run the other way; tested in mouse RAW 264.7 cells; further: nearly all actives have a fitted effect of over 55% in size
TCR act – T cell receptor activation; Potency, µM (doses to about 9.22 µM), usual class: activators; AID 504894; 330,000 tested, under 10 active; primary human leukocytes, anti-CD3, IL-2 HTRF, 48 h
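TCR engagement came from a-CD3 beads alone, with compounds added to primary human leukocytes for 48 hr. Secreted IL-2 bridged europium cryptate- and d2-labelled anti-IL-2 antibodies, giving FRET emission at 665nm after 320nm excitation.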
ClpP mod – qHTS Assay for Activators of ClpP; ATP-dependent Clp protease proteolytic subunit (Bacillus subtilis (strain 168)), P80244; purified B. subtilis ClpP, FRET peptide cleavage, 20 min; Potency, µM (titrated, usually from 57.5 µM); 1.9% of 340,000 active; active means well fitted falling curve with a large enough effect; inconclusive means small, poorly fitted or top-dose-only effect; inactive means no such curve, though single readings can be large or run the other way; further: the source files actives as falling curves though it sought activators and does not explain the sign; nearly all actives have a fitted effect of over 65% in size
Target sequence (P80244 whole entry, looked up): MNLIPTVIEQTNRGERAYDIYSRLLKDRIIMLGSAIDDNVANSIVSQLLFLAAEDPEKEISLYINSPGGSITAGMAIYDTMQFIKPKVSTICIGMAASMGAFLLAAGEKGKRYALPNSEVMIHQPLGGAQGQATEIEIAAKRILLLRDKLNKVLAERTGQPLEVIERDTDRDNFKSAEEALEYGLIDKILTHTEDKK
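FRET quenching reversal measured ClpP activation: 10 microg/mL B. subtilis ClpP at pH 8 with the FRET-FV decapeptide, read at 430 nm after 320 nm excitation. The 20-min minus 0-min signal was scaled between DMSO/no-enzyme wells and ADEP (5.8 microM final).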
Sfp inh – blocks B. subtilis Sfp PPTase activity | 3.5% of 310,000 active | Potency, µM, actives largely listed as inhibitors | AID 1490 | Biochemical Sfp PPTase activity, qHTS | Q9F4F7;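 further: the enzyme is Sfp with the accession as filed and its product quenches rhodamine fluorescence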
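Step 1, compound plus 15 nM Sfp-PPTase, 15 min, room temperature. Step 2, add rhodamine-CoA (5 uM) and BHQ-2-YbbR (12.5 uM). Step 3, read 525/598 nm fluorescence at 0 and 30 min.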
Large screens that a line does not name were inactive. Shown are actives, neighbours in structure and some others; about 4.2% of the full set was active somewhere. Unless noted, the call rests on the fitted dose curve; in most records, active means well fitted curve in the direction sought with a large enough effect; inconclusive means small, poorly fitted or top-dose-only effect, or another doubt; inactive means no such curve, though single readings can be large; an effect the other way counts as inactive or inconclusive.

Cc1ccc(C(c2nnnn2C2CCCC2)N2CCc3ccccc32)cc1 (stereo not drawn)	none
NC(C(=O)O)c1ccc(O)cc1 (stereo not drawn)	none (no result: uPA generation, TCR act, ClpP mod)
Cc1cccc(CCNC(=O)c2nc(-c3ccc(Cl)cc3)n3c2CCCCC3)c1	none (no result: uPA generation, TCR act, Sfp inh)
Nc1sc2c(c1C(=O)c1ccccc1)CCCC2	Sfp inh 50.1µM
O=C(COC(=O)Cn1cnc2ccccc21)Nc1cc2c(cc1Cl)C(=O)c1ccccc1C2=O	uPA generation 5µM
CCCn1c(-c2ccc(F)cc2)nc2c(N3CCCN(Cc4ccccc4)CC3)nc(C)nc21	Sfp inh 22µM (no result: uPA generation, TCR act, ClpP mod)
CN1CCN(c2ccc(S(=O)(=O)N3CCCCC3)cc2NC(=O)c2ccc3ccccc3c2)CC1	ClpP mod 20µM, Sfp inh 40µM
Cc1ccc(S(=O)(=O)NCl)cc1	Sfp inh 5.62µM (no result: uPA generation, TCR act, ClpP mod)
CN(C)c1ccc(-c2nc3ccccn3c2Nc2ccc3c(c2)OCCO3)cc1	none (no result: uPA generation, TCR act, Sfp inh)
Cn1c(-c2ccccc2)c(C(=O)CCl)c2ccccc21	none (no result: ClpP mod)
O=C(Nc1ccccc1)c1ccc2nc(-c3ccco3)c(-c3ccco3)nc2c1	Sfp inh 20µM (no result: uPA generation)
CNS(=O)(=O)c1ccc(C)cc1	none
CC(C#N)(NC(=O)COC(=O)c1ccccc1NCCO)C1CC1 (stereo not drawn)	ClpP mod 25.1µM (no result: Sfp inh)
COc1ccc2c(COC(=O)c3n[nH]c4ccccc34)cc(=O)oc2c1	ClpP mod 28µM
CCOC(=O)c1nnn(-c2ccc([N+](=O)[O-])cc2[N+](=O)[O-])c1C	uPA generation 8.9µM
COc1cc(S(=O)(=O)O)c(C)cc1N=Nc1c(O)ccc2cc(S(=O)(=O)O)ccc12	none (no result: uPA generation, TCR act, Sfp inh)
CCC(=O)Nc1ccc(C(=O)Cn2ncc(Cl)c(Cl)c2=O)cc1	uPA generation 7.9µM
O=C(CN1CCN(c2ccc(O)cc2)CC1)Nc1cc(S(=O)(=O)N2CCCC2)ccc1Cl	Sfp inh 44.7µM
COc1ccc(NC(=O)Cn2c(=O)n(CCCC(=O)NCCc3ccc(C)cc3)c(=O)c3ccccc32)cc1Cl	none (no result: uPA generation, TCR act, Sfp inh)
Cc1ccc(Cl)cc1Nc1nn2c(=O)c3ccc(C(=O)NCc4ccc(F)cc4)cc3nc2s1	none (no result: uPA generation, TCR act, Sfp inh)
Cc1cccc(OCCn2c(=S)[nH]c3ccccc32)c1	Sfp inh 6.3µM
CC(=O)Nc1ccc(C(=O)CN2C(=O)NC3(CCOc4ccccc43)C2=O)c(F)c1 (stereo not drawn)	none (no result: Sfp inh)
O=C1CSC(=S)N1N1C(=O)c2cccc([N+](=O)[O-])c2C1=O	Sfp inh 0.71µM (no result: uPA generation, TCR act, ClpP mod)
FC(F)(F)c1cnc(-c2cnc3c(-c4ccc(Cl)cc4)cnn3c2)c(Cl)c1	none
Fc1ccc(CNc2ncnc3c2cnn3-c2ccccc2)cc1	ClpP mod 35µM
COc1cc2c(cc1NC(=O)c1cc(-c3cccnc3)nc3ccc(C)cc13)oc1ccccc12	ClpP mod 20µM (no result: uPA generation)
NC(=O)CSc1nc2cc3c(cc2c(=O)n1CCCCCC(=O)NCc1ccc2c(c1)OCO2)OCO3	none (no result: uPA generation, TCR act, Sfp inh)
Cc1nc(NC(=O)C2CCCC2)sc1Cc1ccc2c(c1)OCO2	none (no result: ClpP mod)
CC(=O)Nc1cc(OC(C)=O)c2nonc2c1OC(C)=O	uPA generation inconclusive, Sfp inh 40µM
Cn1nnc(NC(=O)c2cccs2)n1	none
CCCCNCCOCCOc1ccc(Cl)cc1Br	none
O=S(=O)(c1ccccc1)c1nnn2c1nc(NCc1cccs1)c1sccc12	none (no result: uPA generation, TCR act, Sfp inh)
CC(C)C(c1nnnn1Cc1ccccc1)N(CCCO)Cc1cc2cc3c(cc2[nH]c1=O)OCO3 (stereo not drawn)	ClpP mod 32µM
CC(C)c1onc(C(=O)N2CCN(C(c3ccccc3)c3ccccc3)CC2)c1[N+](=O)[O-]	uPA generation 3.2µM
CCc1nn(CC(=O)Nc2cccc(C(C)=O)c2)c(=O)c2cc3sccc3n12	none (no result: uPA generation, TCR act, Sfp inh)
O=C(O)/C=C/C(=O)Nc1ccccc1-c1ccccc1NC(=O)/C=C/C(=O)O	Sfp inh 7.94µM
c1ccc(CNc2ncnc3c2cnn3-c2ccccc2)cc1	ClpP mod inconclusive
Cc1c(OCc2ccc(C(=O)O)o2)ccc2c3c(c(=O)oc12)CCC3	ClpP mod 3.2µM
Cc1nn(CC(=O)Nc2ccc(N3CCOCC3)cc2)c(C)c1Cl	none
Cc1ccc2[nH]c(=O)c(CN(CCc3ccccc3)C(=O)N3CCOCC3)cc2c1	ClpP mod 14µM
COc1cc(Nc2nc3ccc(Cl)cc3nc2-n2nc(C)cc2C)cc(OC)c1	none (no result: uPA generation, TCR act, Sfp inh)
CCOC(=O)CSc1nc(C(C)C)nc2ccccc12	none
CCCCCCNc1cc2n(c(=O)n1)CCc1cc(OC)c(OC)cc1-2	ClpP mod 15.8µM (no result: uPA generation)
Cc1noc(C)c1COC(=O)c1cc2c(C)nn(-c3ccc(F)cc3)c2s1	none
COc1ccc(Cc2nc(C(=O)Nc3ccccc3)cs2)cc1	ClpP mod 31.6µM
CCCCN1C2=C(C(=O)CC(C)(C)C2)C(c2ccccc2)C2=C1c1ccccc1C2=O (stereo not drawn)	Sfp inh 56µM
CCNC(=O)c1ccc(C)c(-n2c(C)nc3cccnc32)c1	none (no result: uPA generation, TCR act, Sfp inh)
CCCCN(CCCC)S(=O)(=O)c1ccc2oc(C(=O)NCc3ccc(C)cc3)c(C)c2c1	none (no result: uPA generation, TCR act, Sfp inh)
FC(F)(F)c1nnc2sc(-c3ccccn3)nn12	none
COCCNC(=O)Cn1cc(C(=S)N2CCOCC2)c2ccccc21	Sfp inh 31.6µM (no result: ClpP mod)
Oc1ccc(/C=N/N2CCN(C3c4ccccc4-c4ccccc43)CC2)cc1O	Sfp inh 56µM (no result: ClpP mod)
COc1ccc(C(=O)Nc2nc(N3C(=O)c4ccccc4C3=O)n(-c3ccccc3)n2)cc1	Sfp inh inconclusive
CCSc1nc(=S)cc(C)[nH]1	Sfp inh 22µM
C[C@H]1Cc2c(COc3ccccc3)nc3c(c2CO1)CN(S(=O)(=O)c1ccc(Cl)c2nonc12)CC3	none (no result: uPA generation, TCR act, ClpP mod)
Cc1cc(C)c2cc(CN(CCO)Cc3nnnn3Cc3ccccc3)c(=O)[nH]c2c1	none
CCC[n+]1c(/C=C/c2c(OC)cc(OC)cc2OC)ccc2ccccc21	none (no result: uPA generation, TCR act, Sfp inh)
Cc1cc(C)c2cc(CN(Cc3ccc4c(c3)OCO4)Cc3nnnn3Cc3ccco3)c(=O)[nH]c2c1	Sfp inh 14.1µM
Cc1ccc(-c2cc(-c3ccccc3)no2)c(O)c1	none
COc1ccc(CN(CCC(c2ccccc2)c2ccco2)C(=O)c2ccco2)cc1 (stereo not drawn)	Sfp inh inconclusive (no result: ClpP mod)
Cc1ccc(C(=O)N/C(=C\c2cccs2)C(=O)N2CCOCC2)cc1C	none
C=CCSc1nc2sc3c(c2c(=O)n1CC=C)CCc1ccccc1-3	Sfp inh 44.7µM

Source: PubChem BioAssay
